# Bioassay records from PubChem.
# This is a sample that favours compounds with a hit; in the whole collection about 2% have one here.
# ABHD5-PLIN5 inh = ABHD5-PLIN5 interaction inhibitors, primary screen, cell lysate, split luciferase complementation, luminescence | 0.78% of 360,000 active | Split G. princeps luciferase complementation, 4 h | inhibition, % at 4 µM;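 active = inhibition above the mean inhibition across every tested compound plus 3 SD, cut at about 22% in these data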;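 note: 0% = DMSO only wells and the 100% control is not disclosed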
# Beta2AR agonist = beta2AR agonists driving receptor internalization, primary screen, cell-based, FAP fluorogen, flow cytometry; Am2.2-beta2AR cells; response, % (no concentration beside the values); 0.43% of 340,000 active; AID 504454, 2011;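 active = response above a set limit, near 3 SD of response in nonfluorescent compounds, cut at about 42% in these data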
# NOD2-RIPK2 inh = NOD2-RIPK2 binding disruptors in cells, primary screen, fluorescence, CHO cells, BLA complementation; CCF4 ratio; inhibition, % at 4.98 µM; 0.38% of 360,000 active; AID 624267, 2012; in the data active = inhibition above about 21%;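 note: 0% = vehicle only and 100% = reference blocker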
# Target sequence (O43353 whole entry, looked up): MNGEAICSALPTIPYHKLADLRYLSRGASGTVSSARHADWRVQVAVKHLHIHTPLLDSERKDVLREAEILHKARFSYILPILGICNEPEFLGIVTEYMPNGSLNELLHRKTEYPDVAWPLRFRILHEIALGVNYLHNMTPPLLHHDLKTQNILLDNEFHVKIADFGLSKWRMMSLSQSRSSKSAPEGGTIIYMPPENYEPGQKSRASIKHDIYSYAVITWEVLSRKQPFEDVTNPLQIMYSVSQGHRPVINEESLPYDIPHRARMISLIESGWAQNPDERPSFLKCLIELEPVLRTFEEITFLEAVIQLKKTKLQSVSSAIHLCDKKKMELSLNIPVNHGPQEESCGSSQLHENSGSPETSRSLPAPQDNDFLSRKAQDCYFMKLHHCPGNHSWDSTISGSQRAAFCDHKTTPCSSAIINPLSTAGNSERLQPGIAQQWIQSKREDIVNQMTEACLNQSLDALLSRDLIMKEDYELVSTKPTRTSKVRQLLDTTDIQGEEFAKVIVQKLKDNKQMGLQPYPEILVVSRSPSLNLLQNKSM
# TLR4 MyD88 comp = inhibitors of TLR4-MyD88 association in cells, primary screen, cell-based, HeLa CL3-4, BLA complementation, FRET ratio; 0.18% of 200,000 active; Toll-like receptor 4 (Homo sapiens) + Myeloid differentiation primary response protein …; HeLa CL3-4 TLR4/MyD88 BLA complementation; inhibition, % at 8.4 µM; in the data active = inhibition above about 25%;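 note: 0% = vehicle and 100% = reference inhibitor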
# TLR9-MyD88 block = inhibitors of TLR9-MyD88 association in cells, primary screen, cell-based, CHO, BLA complementation, fluorescence; CCF4 FRET ratio; inhibition, % at 4.98 µM; 0.21% of 340,000 active; AID 504734, 2011;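 active = inhibition above the mean over all tested compounds plus 3 SD, cut at about 21% in these data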;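 note: 0% = DMSO only wells and 100% = clavulanate BLA inhibitor control wells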
# Exocytosis inh = LAMP-1 surface exposure blockers, TALL-104 cells – cell-based, flow cytometry, MLPCN library, primary screen. TALL-104 LAMP-1 surface exposure; cells stimulated with thapsigargin and PMA. 0.66% of 360,000 active. inhibition, % at 10 µM;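 active = inhibition above about 55%, limit read from the data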
# NOD2-RIPK2 conf = NOD2-RIPK2 binding disruptors, retest, confirmation, fluorescence, CHO cells, BLA complementation, triplicate; shares compounds with NOD2-RIPK2 inh; CCF4 FRET; inhibition, % at 4.98 µM; 70% of 1,200 active; AID 624370, 2012;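 active = mean inhibition across replicates above a set limit taken from the earlier primary screen, cut at about 21% in these data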;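 note: 0% = DMSO-only wells and the high end = clavulanate BLA-blocked wells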
# BLA counter = hits BLA reporter in NOD2-RIPK2 inhibitor counterscreen | shares compounds with NOD2-RIPK2 inh | AID 624371 | CHO BLA reporter, CCF4 FRET ratio | inhibition, % at 4.98 µM | 57% of 1,200 active;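 active = mean inhibition above the low-control mean inhibition plus three low-control SD, cut at about 11% in these data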;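 note: 0% = DMSO only wells and 100% = clavulanate high control wells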
# Active calls of the source: *; x = not tested or not shown.
SMILES,ABHD5-PLIN5 inh,Beta2AR agonist,NOD2-RIPK2 inh,TLR4 MyD88 comp,TLR9-MyD88 block,Exocytosis inh,NOD2-RIPK2 conf,BLA counter
COC(=O)c1cccc(Cn2c(Cl)c(/C=N/Nc3ccccc3C)sc2=O)c1,11,7,38*,-2,7,4,5,0
CCOC(=O)c1cc2c(=O)n3ccccc3nc2n(Cc2ccco2)c1=NC(=O)c1ccc(OC)cc1,13,8,3,4,3,8,x,x
O=C(C[n+]1ccccc1)N1CCCc2ccccc21,-2,4,-8,-6,5,-3,x,x
O=C(Nc1nc2cc3c(cc2s1)OCO3)c1ccc(N2C(=O)CCC2=O)cc1,-1,12,22*,x,1,2,32*,31*
CCc1ccc(NC(=O)Cn2c(=O)c3cccn3c3ccccc32)cc1,-3,2,22*,x,-2,-1,11,-2
Cc1nc2oc(C(=O)c3ccc(Br)cc3)c(N)c2c2c1COC(C)(C)C2,9,-6,-9,4,-2,-4,x,x
CCOC(=O)c1c(N2C(=O)C3C4C=CC(O4)C3C2=O)sc2c1CCCC2 (configuration not stated),15,4,22*,2,-2,36,4,0
CCOc1cc(/C=C/C(=O)c2ccc(C)cc2)ccc1OCC(=O)N(C)C,7,23,6,12,2,8,x,x
COc1cc(C2/C(=C(\O)c3ccc4c(c3)OCCO4)C(=O)C(=O)N2Cc2ccco2)ccc1O (configuration not stated),0,4,-1,x,-5,0,x,x
Cc1cccc(C)c1NC(=O)C(c1ccccc1)n1c(=O)c(-c2cc3ccccc3[nH]2)nc2ccccc21 (configuration not stated),0,x,47*,x,x,0,45*,68*
NS(=O)(=O)c1ccc(N/C=C\C(=O)c2ccc3ccccc3c2)cc1,5,0,24*,2,1,-2,4,12*
CC(Sc1nc(-c2ccccc2)cc(C(F)(F)F)n1)C(=O)NCc1ccco1 (configuration not stated),-2,6,0,0,-6,-1,x,x
CC1(C(=O)Nc2cccc3ncccc23)CCN1C(=O)Cc1ccc(-c2ccccc2)cc1 (configuration not stated),0,x,3,x,x,-1,x,x
C=C(CN(C)C)C(=O)c1ccc(C)cc1C,60*,29,33*,x,11,9,94*,30*
O=C(Nc1ccc2c(c1)OCCO2)C(C1CC1)n1c(=O)c(-c2cc3ccccc3[nH]2)nc2ccccc21 (configuration not stated),2,x,45*,x,x,5,38*,61*
CN1/C(=C\C=C2/C(=O)Oc3ccccc3C2=O)C(C)(C)c2ccccc21,x,x,x,12,x,x,x,x
CCCC(=O)Nc1c(-c2ccccc2)[nH][nH]c1=O,-34,x,4,x,x,-1,x,x
O=C(NCc1ccccc1)C(c1cccc2ccccc12)n1c(=O)c(-c2cc3ccccc3[nH]2)nc2ccccc21 (configuration not stated),8,x,43*,x,x,7,41*,66*
Cc1onc(-c2ccccc2)c1C(=O)Nc1nnc(COc2ccc(Cl)cc2)s1,4,9,36*,-6,-1,-1,3,2
COc1ccccc1-c1ccc(/C=C2\C=CC(=O)O2)o1,14,1,48*,x,x,-4,45*,49*
CCCCCC[n+]1ccccc1/C=C/c1ccc(N(C)C)cc1,12,x,33*,x,x,27,41*,41*
COC(=O)c1cc(=O)n(Cc2ccc(F)cc2)c(=Nc2ccccc2)s1,4,25,0,x,6,-5,x,x
CC(=O)Nc1ccc(S(=O)(=O)Nc2nc3ccccc3nc2Nc2ccc3ccccc3c2)cc1,2,10,22*,-10,4,10,-5,-2
O=[N+]([O-])c1cccc(C2CC(c3ccccc3)=NN2c2ccccc2)c1 (configuration not stated),8,33,4,x,7,-1,x,x
c1ccc(COc2ncnc3c2ncn3CCCNC2CCN(Cc3ccccc3)CC2)cc1,6,x,13,x,7,50,x,x
SMILES,ABHD5-PLIN5 inh,Beta2AR agonist,NOD2-RIPK2 inh,TLR4 MyD88 comp,TLR9-MyD88 block,Exocytosis inh,NOD2-RIPK2 conf,BLA counter
COc1ccc(C(C(=O)NC2CCCCC2)n2c(=O)c(-c3cc4ccccc4[nH]3)nc3ccccc32)cc1 (configuration not stated),-3,x,44*,x,x,-7,41*,65*
Cc1ccc(C)c(Cn2c3ccccc3c3cnn(CC(=O)NCCCN4CCCCC4)c(=O)c32)c1,16,12,21*,x,-8,21,14,0
CCOCCCNC(=O)c1ccc2c(c1)N=C(CC)c1cc(Br)ccc1S2,-1,26,28*,3,-2,24,7,0
CCOc1ccc(CNC(=O)c2ccc(Sc3ccc(Cl)cc3)c(NC(C)=O)c2)cc1,-5,2,33*,-4,4,5,1,2
O=C1NC[C@H](CCCCN2C[C@H](Cc3ccc(O)cc3)N(CC3CCCCC3)C(=O)C2=O)N(CC2CCCCC2)C1=O,-7,x,-4,x,x,-6,x,x
COc1ccc(-c2nc(CS(=O)CC(=O)NC3CCCc4ccccc43)c(C)o2)cc1OC (configuration not stated),2,6,27*,-10,-4,1,-8,-6
CN(c1ccccc1)S(=O)(=O)c1ccc(NC(=O)CC(=O)c2ccccc2)cc1,-5,-2,-8,x,-6,5,x,x
COc1ccc(/C=C/C(=O)c2cc(F)ccc2OC(=O)c2ccccc2)cc1OC,14,4,26*,7,1,9,18,-2
O=C(NCCN1CCC(n2c(=O)[nH]c3ccccc32)CC1)c1cccc(Cl)c1,9,x,-3,x,x,-1,x,x
CN(C)S(=O)(=O)c1cc([N+](=O)[O-])ccc1N1CCCCCC1,1,40,3,-9,-8,-2,x,x
